Assay results from PubChem BioAssay (NCI).
The panel holds about 83,000 compounds, 20% with a hit somewhere; the sample as a whole holds those more often.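 96-well plates, one dose, 48 hours. Percent growth reported; active if below 10.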 A number with no mark means an inactive call. Activity calls are given as the source filed them.

Legend:
Assay in all cases: NCI-60 one-dose screen, 48 h (100 = growth as untreated, 0 = no growth, -100 = all killed)
Settings in all cases: 10 µM unless noted
[1] = test system: SK-MEL-2 melanoma
[2] = test system: EKVX NSCLC
[3] = test system: SN12C renal
[4] = test system: UO-31 renal
[5] = test system: TK-10 renal
[6] = test system: ACHN renal
[7] = test system: CAKI-1 renal
[8] = test system: A498 renal
[9] = test system: CCRF-CEM leukemia
[10] = test system: MOLT-4 leukemia

SMILES	growth [1]	growth [2]	growth [3]	growth [4]	growth [5]	growth [6]	growth [7]	growth [8]	growth [9]	growth [10]
CCN(CC)c1ccc(-c2cc(-c3cc(OC)c(OC)c(OC)c3)nc(N3CCC(O)CC3)c2C#N)cc1	-66.6% (active)	18.6%	13.5%	-43.9% (active)	3.06% (active)	7.6% (active)	-31.7% (active)	29%	16.4%	2.73% (active)
Cc1ccc(S(=O)(=O)OC[C@]23CCC(C)(C)C[C@H]2C2=CC[C@@H]4[C@@]5(C)CCCNC(C)(C)[C@@H]5CC[C@@]4(C)[C@]2(C)CC3)cc1	102%	83%	46.4%	60.2%	73%	48.6%	41.9%	95.4%	34.5%	12.9%
Cc1cc(O)cc(-c2nn(C)cc2-c2cc(N3CCOCC3)nc(-c3cccnc3)n2)c1	51.5%	52.3%	32.3%	30.5%	51.6%	37.9%	43.9%	-36.3% (active)	24.3%	26.8%
O=C(/C=C/c1cccc(Oc2ccccc2)c1)c1ccc(Nc2nc(Nc3ccc(F)cc3)nc(Nc3ccc(Cl)cc3)n2)cc1	69.1%	106%	123%	91.8%	130%	98.6%	104%	113%	116%	-35.6% (active)
C=C(C)[C@@H]1CC[C@]2(COC3CCCCO3)CC[C@]3(C)[C@H](CC[C@@H]4[C@@]5(C)C=C(C=O)C(=O)C(C)(C)[C@@H]5CC[C@]43C)[C@@H]12 (stereo not given in full)	-40.9% (active)	-60% (active)	-48.8% (active)	-86.8% (active)	-82.5% (active)	-59.2% (active)	-40.8% (active)	-95% (active)	-34.9% (active)	3.64% (active)
O=Nc1ccc(NC(=O)Nc2ccc([N+](=O)[O-])cc2)cc1	116%	96%	94.9%	85.8%	99.7%	94.7%	97.1%	84%	68.4%	88.6%
COc1ccc(-c2nc3c(c(-c4ccc(Cl)cc4)nn3-c3ccccc3)c(-c3ccccc3)c2C#N)cc1	109%	107%	105%	101%	120%	107%	94.8%	111%	102%	102%
CC1(/C=C/c2ccc(-c3ccccc3)cc2)CCn2cnc3ncnc(c32)N1O (stereo not given)	38.8%	17.6%	20.2%	-5.45% (active)	34.1%	6.19% (active)	4.49% (active)	19%	11.8%	14.2%
CC[C@@H](C(=O)[C@@H](C)[C@@H](O)[C@H](C)[C@@H]1O[C@@H]([C@@H](CC)C(=O)ONC(=O)c2ccccc2O)CC[C@@H]1C)C1O[C@]2(C=CC(=O)[C@]3(CC[C@@](C)([C@H]4CC[C@](O)(CC)[C@H](C)O4)O3)O2)[C@H](C)C[C@@H]1C (stereo not given in full)	76.9%	45.2%	24.1%	36.9%	75.8%	50.2%	39.2%	36.4%	36.6%	45.1%
Cn1c(=O)c2[nH]c(SC/C(=N/O)c3ccc(Br)cc3)nc2n(C)c1=O	33.6%	43.2%	17%	4.1% (active)	-30.6% (active)	-58.4% (active)	-45.3% (active)	-80% (active)	83.9%	94.7%
COc1ccc(Oc2ccc(/C=C/C(=O)c3ccc(OC)c(OC)c3)cc2)cc1	89%	79.4%	86.7%	70.9%	105%	92.5%	85.5%	90.3%	70.3%	-9.69% (active)
COc1ccc(CNc2ccc3nc(NC(=O)CN4CCCCCC4)sc3c2)cc1	85.4%	80.1%	87.3%	80.6%	117%	89.8%	85.2%	90.3%	58.6%	61.1%
O=c1cc(C(F)(F)F)c2cc(-c3cc4ccccc4c(=O)o3)c(O)cc2o1	46.1%	89.5%	64.4%	58.5%	103%	74.1%	76.5%	72%	53.9%	58.5%
Nc1ncnc2c1N=C(c1ccc(F)cc1)CC(c1cccc(Nc3ccnc4cc(Cl)ccc34)c1)N2 (stereo not given)	89.1%	64.9%	79.7%	59.6%	105%	96.3%	70.5%	92.3%	74.1%	39.6%
COc1ccc(-c2cn(Cc3cc4ccccc4s3)nn2)cc1OCCN1CCCCC1	90.8%	84.3%	81.6%	37.2%	90.1%	89.4%	78.9%	-1.93% (active)	62.2%	53%
COc1cc2c(c(OC)c1OC)C(=O)CC(c1cccc(C(=O)Nc3ccc(C#N)cc3)c1)O2 (stereo not given)	74.6%	80.2%	72.1%	52%	92.3%	79.4%	71.6%	72.1%	25%	20%
CCOC(=O)C/C(=N\Nc1cc(=O)[nH]c2ccc(OC)cc12)C(=O)OCC	117%	100%	99.5%	78.1%	114%	98.8%	91.9%	106%	-47.5% (active)	26.1%
NC(=O)c1ccccc1OCC(=O)Nc1ccc(Cl)c(Cl)c1	107%	92.2%	101%	84.1%	143%	89.3%	70.6%	93.7%	92.3%	89%
COC(=O)c1sccc1-c1cc(O)c(C(=O)Nc2ccccc2)s1	104%	71.9%	105%	69.9%	121%	94%	86.4%	115%	101%	96.9%
O=S(=O)(NCCNc1nccc(-c2c(-c3ccc(F)c(O)c3)nc3sccn23)n1)c1ccc(Cl)cc1	-31.6% (active)	36.6%	26.3%	11.6%	44.8%	19.8%	19.5%	30.8%	14.2%	1.03% (active)
O=C(Cn1nc(-c2cccc3ccccc23)ccc1=O)NCc1cccc(Cl)c1	59.2% [50 µM]	21% [50 µM]	46.4% [50 µM]	15.3% [50 µM]	40.7% [50 µM]	28.9% [50 µM]	40.2% [50 µM]	26.8% [50 µM]	43.9% [50 µM]	20.5% [50 µM]
C[C@H](c1nc2ccc(C#N)cc2[nH]1)[C@H]1CC[C@H]2[C@@H]3CCC4=CC(=O)CC[C@]4(C)[C@H]3CC[C@]12C	84.9%	58.4%	69.5%	51.8%	95.2%	80.4%	50.8%	14.5%	46.5%	49.2%

SMILES	growth [1]	growth [2]	growth [3]	growth [4]	growth [5]	growth [6]	growth [7]	growth [8]	growth [9]	growth [10]
O=S(=O)(Nc1ccc2ccccc2c1)c1ccc(-c2cnc(C3CC3)o2)cc1	40.2%	41.9%	44.9%	42.5%	61.9%	36.2%	28.9%	3.93% (active)	10.7%	20.2%
COc1cc2c(cc1-c1c(C)noc1C)ncc1nc(CN3CCOCC3)n([C@H](C)COC(F)F)c12	36.7%	49.6%	56.7%	14.1%	2.77% (active)	36.1%	35.1%	-7% (active)	44%	59.5%
CCOC(=O)c1c(C)nc2c(c1N)C(=O)C(=O)N2Cc1ccc(OC)cc1	113%	90.9%	82.6%	59.6%	96%	66.3%	83.3%	90.4%	59.1%	101%
COc1ccc(-c2cc(-c3cccnc3)nc3sc4c(N)c(C(C)=O)c(-c5ccccc5)nc4c23)cc1OC	89.1%	87.4%	80.3%	51.8%	77.6%	81.1%	61.8%	71.7%	70.5%	72.5%
CN(C)c1ccc(C(=S)c2ccc(N(C)C)cc2)cc1	58.5%	98.2%	75.6%	59%	82.7%	93.4%	87.1%	62.6%	77.3%	75.5%
CC(=O)c1sc(-c2ccc(F)cc2)cc1O	107%	99.7%	109%	88.5%	95.1%	106%	93.3%	102%	97.6%	93.4%
C/C(=C(\c1ccc(OCCN2CCCCCC2)cc1)c1ccc(OC(=O)c2ccccc2)cc1)c1ccc(Cl)cc1	63%	68.6%	47.1%	26.7%	70.4%	77.1%	49.5%	86.9%	16%	8.86% (active)
C#CCOc1cccc(Nc2ncnc3c2ncn3C2CCN(C(=O)CCl)C2)c1 (stereo not given)	-0.328% (active)	5.11% (active)	-71.3% (active)	-97.8% (active)	-83.8% (active)	-98.9% (active)	-97.4% (active)	85.9%	-28% (active)	-26.8% (active)
CN1CCN(c2ccc(NC3=CC(=O)c4ncncc4C3=O)cc2)CC1	-54% (active)	-87.1% (active)	-75.6% (active)	-98.3% (active)	-82.3% (active)	-96.2% (active)	-96% (active)	-36.7% (active)	3.21% (active)	-28.4% (active)
CN(C)Cc1cc(C(C)(C)C)cc(Br)c1O	113%	96.8%	105%	98%	100%	108%	91.6%	90.6%	116%	110%
O=C(/C=C/c1ccccc1)c1ccc(-n2cc(CN3CCN(c4cc5c(cc4F)c(=O)c(C(=O)O)cn5C4CC4)CC3)nn2)cc1	96.8%	94%	45.8%	62.5%	83.3%	93.5%	61.4%	52.2%	64.9%	84.1%
COc1cc(/C=C/C(=O)c2cccc(-n3cc(-c4ccc(Cl)cc4)[nH]c3=O)c2)ccc1O	58.5%	68.7%	46.4%	31.2%	104%	60.4%	37.2%	106%	19.5%	24.2%
COCCn1cc(-c2nc(-c3cn(CCOC)c4ncccc34)cs2)c2cc(F)ccc21	73.8%	23.2%	82.3%	68.3%	28.2%	76.7%	86.4%	73.3%	72.5%	68.9%
C=C1C(=O)O[C@H]2[C@H]1CC/C(COC(=O)NCc1ccc(Cn3c(=O)sn(-c4ccc(I)cc4)c3=O)cc1)=C\CC[C@@]1(C)O[C@@H]21	89.7%	98.4%	79.1%	54.4%	79.9%	69.7%	71.5%	87.7%	-14.3% (active)	5.6% (active)
Cc1ccc(S(=O)(=O)N2CCCN(c3nc(-c4ccccc4)nc4nc(-c5ccccc5)oc34)CC2)cc1	103%	112%	97.6%	76.8%	103%	103%	93.2%	106%	106%	95%
O=C(NC1CCC(Br)CC1)C1CCCC(S(=O)(=O)NC2CCCCC2)C1 (stereo not given)	17.9% [25 µM]	-19.3% [25 µM] (active)	22.2% [25 µM]	8.5% [25 µM] (active)	18.4% [25 µM]	15.9% [25 µM]	13.5% [25 µM]	-5.7% [25 µM] (active)	18.3% [25 µM]	7.81% [25 µM] (active)
O=S(Nc1ccccc1)c1ccc(Cl)cc1 (stereo not given)	95.2%	102%	102%	85.7%	103%	94.5%	95.5%	95.8%	95.7%	85.7%
COc1ccc(-c2nc(SCC(=O)Nc3nc4ccc(C)cc4s3)[nH]c(=O)c2C#N)cc1OC	115%	97%	95.9%	61%	164%	96.3%	74.7%	102%	110%	99.4%
COc1cc2c3c(c4c5ccccc5[nH]c4c2c(OC)c1OC)C(=O)N(CCN1CCCCC1)C3=O	49.4%	35.1%	12.6%	16.1%	-76.6% (active)	-40.4% (active)	-49% (active)	42.4%	3.38% (active)	12.9%
CC(C)(C)c1ccc(S(=O)(=O)Oc2ccc(-c3sc4cc(OS(=O)(=O)c5ccc(C(C)(C)C)cc5)ccc4c3C(=O)c3ccc(OCCN4CCCCC4)cc3)cc2)cc1	89.9%	83.8%	98.9%	74.6%	90.4%	98.1%	95.7%	105%	93.4%	95.7%
C=CC(=O)Nc1cccc(Oc2nccc(Nc3nnc(-c4ccc(Br)cc4)s3)n2)c1	110%	101%	99.2%	78.9%	152%	100%	81.2%	101%	87.3%	100%
